HCV inhibitor = qHTS Assay for Inhibitors of Hepatitis C Virus (HCV); Huh7.5.1 HCVcc-Cre infection, luciferase reporter, 44 h; Potency, µM (titrated, usually from 41.8 µM), for inactives: top-dose activity change, negative = inhibition, usual class: inhibitors; 3.4% of 340,000 active; AID 651820, 2012; further: potency means the concentration at half of the fitted maximal effect; on the % scale 0 is the no-effect control and ±100 the full control effect
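Compounds are dispensed onto cells plated 4 h earlier at 1,000 per well, with HCVcc-Cre virus (about 0.5 moi) added next. Following 44 h of culture, luminescent signal is measured for 15 sec after 15 min with substrate at room temperature.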
Pf growth 48h = Primary qHTS for delayed death inhibitors of the malarial parasite plastid, 48 hour incubation. P. falciparum luciferase growth in erythrocytes, 48 h. Potency, µM (doses to about 28.7 µM), for inactives: top-dose activity change, negative = inhibition, actives largely listed as inhibitors. 5.9% of 310,000 active. AID 504832, 2011; further: potency means the concentration at half of the fitted maximal effect; on the % scale 0 is the no-effect control and ±100 the full control effect
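In quantitative HTS format, infected erythrocytes bearing luciferase-reporter parasites were treated for a single generation at 37 C. Luminescence after adding detection reagent served as the growth measure.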
CHX counter = Cycloheximide Counterscreen for Small Molecule Inhibitors of Shiga Toxin. cell reporter, cycloheximide protein synthesis inhibition counterscreen. max response, %. 12% of 300,000 active; in the data active means max response mostly above about 13%, no sharp cut-off; inactive means mostly below about 14%; further: read at 38.3 µM for the half of the compounds with a filed dose; 0% is about no effect
Shiga toxin inh = A qHTS for Small Molecule Inhibitors of Shiga Toxin. 9.2% of 290,000 active. Vero cells, Shiga toxin protein synthesis inhibition reporter. AID 2315, 2010. inhibition, % at 38.7 µM; in the data active means inhibition mostly above about 28%, no sharp cut-off; inactive means mostly below about 43%; further: 0% is about no effect
AMA1 RON2 block = qHTS for Inhibitors of AMA1-RON; Towards Development of Antimalarial Drug Lead: Primary Screen; Plasmodium falciparum AMA1 (3D7) - RON2 peptide interaction; AlphaScreen AMA1-biotinylated RON2 peptide binding; Potency, µM (doses to about 58.2 µM), inactives show at the highest dose activity change, negative = inhibition, usual class: inhibitors; 0.2% of 360,000 active; AID 720542, 2013;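 further: potency means the concentration at half of the fitted maximal effect; 0% = vehicle wells and -100% = peptide control; nearly all actives have a fitted effect of over 45% in size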
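AMA1 (3D7) with his tag at 25 nM final met compounds first, then biotinylated RON2 peptide at 25 nM; detection used donor plus acceptor beads, 10 µg/mL apiece, read by AlphaScreen after 30 min at room temperature.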
Pf growth 96h = Primary qHTS for delayed death inhibitors of the malarial parasite plastid, 96 hour incubation | P. falciparum luciferase reporter growth, 96 h | Potency, µM (doses to about 28.7 µM), for the others: at the highest dose activity change, negative = inhibition, usual class: inhibitors | 6.9% of 320,000 active | AID 504834, 2011; further: potency means the concentration at half of the fitted maximal effect; on the % scale 0 is the no-effect control and ±100 the full control effect
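Luminescence readout: decreased luciferase signal marks inhibited growth of reporter-expressing P. falciparum in infected red cells (2% hematocrit, 0.05% parasitemia final), exposed to compound two generations (96 h, 37 C, 5% CO2).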
* marks the source's active call; other numbers are inactive results; u = inconclusive; x = no result given; [ ] = another dose, or the depositor's remark. Sampled rows, rich in hits. Any-hit rate of the full collection: about 21%. Unless noted, the call rests on the fitted dose curve; in most records, active means well fitted curve in the direction sought with a large enough effect; inconclusive means small, poorly fitted or top-dose-only effect, or another doubt; inactive means no such curve, though single readings can be large; an effect the other way counts as inactive or inconclusive.

SMILES	HCV inhibitor	Pf growth 48h	CHX counter	Shiga toxin inh	AMA1 RON2 block	Pf growth 96h
Cc1cc2cc(CNC(=O)c3cc4ccccc4o3)ccc2n1C	x	11.7µM*	-2.7	-3.5	x	14.7µM*
CCN1CCCC1CNCc1ccccc1OCc1ccc(F)cc1 (centres undefined)	u	10.4µM*	-1.5	-16.2	11.2%	x
CCN(Cc1ccccc1)C(=O)CCS(=O)(=O)c1cc2c(cc1Cl)NC(=O)CO2	3.2%	-18.0%	-1.7	-2.5	12.9%	u
COC(CNC(=O)c1ccc2c(c1)ncn2C1CCCCCC1)OC	11.7%	-21.1%	-2.6	4.0	-9.6%	u
COC(=O)c1c(C)[nH]c(C(=O)OCC(=O)c2c(N)n(CC(C)C)c(=O)n(C)c2=O)c1C	3.98µM*	x	x	x	-0.8%	x
CC1CCCCN1Cc1c(O)ccc2c(=O)c(-c3nc4ccccc4s3)coc12 (centres undefined)	u	2.08µM*	28.1*	60.5*	35.6%	10.4µM*
CCN1CCN(CCCN(Cc2cccs2)C(=S)Nc2ccccc2C)CC1	1.6%	-17.5%	-1.2	1.3	-4.4%	-22.2%
CCc1nnc(NS(=O)(=O)c2ccc(NCc3cc(Br)ccc3O)cc2)s1	18.1%	4.9%	1.4	-6.1	7.0%	37.8%
COc1ccc(-n2c(SCC(=O)N3CCOCC3)nc(O)cc2=O)cc1	24.4%	13.2%	5.9	-15.5	20.6%	5.86µM*
COC(=O)c1ccc(NC(=O)COc2ccc(S(=O)(=O)NC(C)(C)C)cc2)cc1	-9.9%	6.1%	4.3	11.1	-3.8%	15.7%
CN(C)S(=O)(=O)c1ccc(C(=O)NCC[N+]2(C)CCCCCC2)o1	-3.0%	u	0.7	4.1	-26.9%	9.28µM*
Cn1c(CNc2nc3ccccc3n2C)nc2ccccc21	6.9%	282.0%	67.7*	76.8*	25.2%	137.9%
O=C(CN(Cc1ccco1)C(=O)CNS(=O)(=O)c1ccc(Cl)cc1)NCC1CCCO1 (centres undefined)	3.0%	1.85µM*	-2.1	1.9	-14.5%	0.0%
COc1ccc(C2CC(=O)Oc3c(C(CCN4CCN(c5ccccc5)CC4)c4ccc(N(C)C)cc4)c(OC)cc(OC)c32)cc1 (centres undefined)	-6.9%[8.37 µM]	9.28µM*	-0.4	-0.8	11.2µM*	10.4µM*
CC(C)CN1CCC(=O)N(C(CSc2ccc(Br)cc2)c2ccccc2)CC1 (centres undefined)	x	x	32.3	24.8	x	x
Cc1ccc(CN2CC(C(=O)N3CCN(S(=O)(=O)c4cccc(F)c4)CC3)CC2=O)cc1 (centres undefined)	2.8%	u	x	x	0.0%	9.3%
Cc1ccc(C)c(C2=NNC(=NCc3ccccc3)SC2)c1	u	u	25.3	32.0*	52.2%	u
CCN(c1ccccc1)S(=O)(=O)c1ccc(Cl)c(NC(=O)Nc2ccc(Cl)cc2C#N)c1	u	u	30.0*	46.7*	-2.1%	-90.4%
CC(C(=O)Nc1ccc2c(c1)OCO2)n1cnc2c1c(=O)n(C)c(=O)n2C (centres undefined)	5.2%	5.4%	x	x	-7.9%	1.4%
COc1ccc(C2=C/C(=C\c3cccc(OC(C)=O)c3)C(=O)O2)cc1	3.8%	17.9%	23.9*	33.8	55.9%	u
CCOc1cc(/C=N/NC(=O)c2cccs2)ccc1OC(=O)N1CCOCC1	u	5.2%	45.1*	108.7*	8.7%	-12.8%
O=c1c2ccccc2sc2ccccc12	u	x	x	x	25.9%	x
COc1ccc(CNC(=O)CN=C2NC(=O)C(c3ccccc3)(c3ccccc3)N2)cc1	-4.3%	10.2%	11.5	31.3*	7.8%	21.5%
COC(=O)C1C[C@@H]2C3=C(C(=O)[C@@](C)(NC(=O)c4ccccc4)C3[C@H](C(=O)OC)C1)[C@H](C)n1c(=O)n(-c3ccccc3)c(=O)n12 (some centres undefined)	x	x	11.0	31.0	x	x
O=C(Nn1c(SCc2ccc(F)cc2)nc2ccsc2c1=O)c1ccccc1	6.7%	38.8%	27.6*	19.2	-0.2%	13.1µM*
SMILES	HCV inhibitor	Pf growth 48h	CHX counter	Shiga toxin inh	AMA1 RON2 block	Pf growth 96h
CN(C1=NC(=O)C(CC(=O)Nc2ccc(Br)cc2)S1)c1ccc(O)cc1 (centres undefined)	u	-11.3%	-5.0	-2.0	16.7%	5.22µM*
COCCNC(=O)C(=O)N/N=C(\C)CC(=O)Nc1cccc(C(F)(F)F)c1	5.2%	0.4%	13.3	20.5	84.1%	-12.0%
CCOc1nc(Nc2ccc(F)cc2)nc(N2CCN(c3ccc(OC)cc3)CC2)n1	-19.7%	x	1.6	-10.1	-1.0%	u
O=C(Nc1nc2ccc(F)cc2s1)c1cccc(S(=O)(=O)N2CCc3ccccc32)c1	u	-2.2%	24.4*	35.3	-10.9%	u
O=[N+]([O-])c1ccc2c(c1)-c1ccccc1C2=NO	u	x	x	x	-15.5%	x
CCC(=O)O[C@@H](OP(=O)(CCCCc1ccccc1)CC(=O)N1C[C@H](C2CCCCC2)C[C@H]1C(=O)O)C(C)C (some centres undefined)	x	-10.2%	x	x	x	5.36µM*
O=C(Nc1nnc(C2CC2)s1)C1Cc2ccccc2CN1C(=O)c1ccco1 (centres undefined)	11.1%	-24.4%	22.9*	39.4*	2.4%	u
C/C(=N\NC(=O)c1cccc2ccccc12)c1ccccn1	5.01µM*	u	-1.5	-4.5	-52.8%	2.08µM*
NC(=O)[C@H](Cc1cc2ccccc2s1)NC(=O)[C@@H]1CC2(CC(c3cccc(NC(=O)[C@@H]4CCC(=O)N4)c3)=NO2)CN1C(=O)/C=C/c1c(F)cccc1Cl (some centres undefined)	-11.0%	4.15µM*	1.6	-4.2	-10.6%	2.94µM*
CCN(Cc1ccccc1)C(=O)c1ccc(NC(=O)c2ccc(OC)cc2)cc1	12.6µM*	-9.5%	-0.7	1.1	-8.9%	-4.2%
CN(CC(=O)Nc1ccccc1Cl)C1CCCCC1	7.9%	32.2%	7.0	14.7	1.8%	u
Cc1cccc(CSC(Nc2ccc(F)cc2)=C(C#N)C#N)c1	11.2µM*	u	-5.6	-11.3	-11.8%	u
COc1ccccc1NC(=O)C(C)NC(c1ccccc1)c1ccccc1 (centres undefined)	u	13.1µM*	-2.8	-5.4	8.0%	8.28µM*
N#CCc1ccc(NC(=O)/C=C/c2ccc([N+](=O)[O-])o2)cc1	u	-23.0%	36.6*	56.3*	-0.6%	-0.9%
COc1ccc(O)c(-c2c(-c3ccc(Cl)cc3)n[nH]c2C)c1	-3.9%	u	-1.4	46.7	-26.4%	x
Cc1nn(C)c2ncc(C(=O)c3ccccc3O)cc12	-10.6%	-2.6%	12.1	-3.1	11.6%	-8.4%
COCCNc1ncnc2c1[nH]c1ccccc12	u	-0.5%	6.0	9.0	-10.5%	-2.5%
COc1ccc(CCNC(=O)COc2nsnc2N2CCOCC2)cc1OC	11.3%	1.85µM*	-2.2	-6.0	-16.0%	u
O=C(C=Cc1ccccc1)c1cc(Br)ccc1O	-22.1%	x	x	x	1.4%	x
C=CCSc1nc2c(c(C3CC=CCC3)c1C#N)CCC2 (centres undefined)	-21.5%	u	-2.5	12.0	u	8.28µM*
Cn1cnnc1SCC(=O)Nc1ccc2nc(SCc3ccccc3F)sc2c1	-3.4%	126.2%	49.9*	164.8*	-4.4%	x
Cc1ccc(C)c(SCC(=O)NNC(=O)c2ccccc2)c1	u	-14.5%	4.9	-2.6	95.4%	6.5%
C#Cc1ccc([C@@H]2C=C(C(=O)NCc3ccccc3)O[C@H](OCc3ccc(CO)cc3)C2)cc1	-19.0%[8.37 µM]	u	-1.5	-10.0	-16.2%	u

Compound activity (PubChem BioAssay)
